“And” between values parts separate entries of the source, which are not always exact repeats. Equal values may be shown once. The source holds several records for some structures; these can differ, active in one and inactive in another. The source made the active and inactive calls.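 Rule for the calls, unless noted: active = normalized viability below 100% at a tested concentration; inactive = the rest.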
What was measured:
[1] = ovarian cancer cell viability with rucaparib, profiling panel, oncology-focused library, rucaparib conditional (AID 1508598); conditions: patient-derived ovarian cancer cells, CellTiter-Glo viability, 144 h, stronger effect = lower value
[2] = sensitizers of A549 cells to miR-34 induction, primary screen, imaging, A549 dox-inducible miR-34, nuclei and caspase counts (AID 1347080;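 active = compounds whose cell count with miR-34 switched on is under 0.7 times the count with it off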); conditions: A549 miR-34 inducible, Hoechst nuclei count, 48 h
[3] = survival rescue of mitochondrial mutant cells in low glucose, primary screen, MELAS cybrids, Rieske KO mouse fibroblasts, CellTiter-Glo (AID 1508586;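 active = mean z-score across replicates of 1.96 or higher in either the MELAS or the Rieske mutant cell line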;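 note: z relative to plate mean and SD of compound and empty wells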)
[4] = at 1.25 µM, OCI-C5x cells, with rucaparib 10 µM, 100% = cells with rucaparib alone
[5] = at 1.25 µM, OCI-C5x cells, without rucaparib
[6] = at 1.25 µM, OCI-P5x cells, with rucaparib 20 µM, 100% = cells with rucaparib alone
[7] = at 1.25 µM, OCI-P5x cells, without rucaparib
[8] = at 5 µM, OCI-C5x cells, with rucaparib 10 µM, 100% = cells with rucaparib alone
[9] = at 5 µM, OCI-C5x cells, without rucaparib
[10] = at 5 µM, OCI-P5x cells, with rucaparib 20 µM, 100% = cells with rucaparib alone
[11] = at 5 µM, OCI-P5x cells, without rucaparib
[12] = stronger effect = lower value, cell number ratio, induced over uninduced
[13] = measured here: relative caspase fold change +Dox/-Dox
[14] = measured here: total cells with miR-34 induction, stronger effect = lower value
[15] = measured here: total cells without miR-34 induction
[16] = MELAS cybrid survival, CellTiter-Glo 48 h, stronger effect = higher value
[17] = Rieske KO mouse fibroblast survival, CellTiter-Glo 72 h
[18] = at 0.000305 µM, OCI-C5x cells, with rucaparib 10 µM, 100% = cells with rucaparib alone
[19] = at 0.000305 µM, OCI-C5x cells, without rucaparib
[20] = at 0.000305 µM, OCI-P5x cells, with rucaparib 20 µM, 100% = cells with rucaparib alone
[21] = at 0.000305 µM, OCI-P5x cells, without rucaparib
[22] = at 0.00122 µM, OCI-C5x cells, with rucaparib 10 µM, 100% = cells with rucaparib alone
[23] = at 0.00122 µM, OCI-C5x cells, without rucaparib
[24] = at 0.00122 µM, OCI-P5x cells, with rucaparib 20 µM, 100% = cells with rucaparib alone
[25] = at 0.00122 µM, OCI-P5x cells, without rucaparib
[26] = at 0.00488 µM, OCI-C5x cells, with rucaparib 10 µM, 100% = cells with rucaparib alone
[27] = at 0.00488 µM, OCI-C5x cells, without rucaparib
[28] = at 0.00488 µM, OCI-P5x cells, with rucaparib 20 µM, 100% = cells with rucaparib alone
[29] = at 0.00488 µM, OCI-P5x cells, without rucaparib
[30] = at 0.0195 µM, OCI-C5x cells, with rucaparib 10 µM, 100% = cells with rucaparib alone
[31] = at 0.0195 µM, OCI-C5x cells, without rucaparib
[32] = at 0.0195 µM, OCI-P5x cells, with rucaparib 20 µM, 100% = cells with rucaparib alone
[33] = at 0.0195 µM, OCI-P5x cells, without rucaparib
[34] = at 0.0781 µM, OCI-C5x cells, with rucaparib 10 µM, 100% = cells with rucaparib alone
[35] = at 0.0781 µM, OCI-C5x cells, without rucaparib
[36] = at 0.0781 µM, OCI-P5x cells, with rucaparib 20 µM, 100% = cells with rucaparib alone
[37] = at 0.0781 µM, OCI-P5x cells, without rucaparib
[38] = at 0.313 µM, OCI-C5x cells, with rucaparib 10 µM, 100% = cells with rucaparib alone
[39] = at 0.313 µM, OCI-C5x cells, without rucaparib
[40] = at 0.313 µM, OCI-P5x cells, with rucaparib 20 µM, 100% = cells with rucaparib alone
[41] = at 0.313 µM, OCI-P5x cells, without rucaparib

Cc1[nH]c(C=C2C(=O)Nc3ccc(S(=O)(=O)N(C)c4cccc(Cl)c4)cc32)c(C)c1C(=O)N1CCN(C)CC1
active: viability [1, 11] 58.4%
inactive: viability [1, 4] 138% | viability [1, 5] 151% | viability [1, 6] 114% | viability [1, 7] 107% | viability [1, 8] 133% | viability [1, 9] 126% | viability [1, 10] 102%

COc1cc(Br)c(Nc2nc(-c3c(C)nc4ncccn34)cs2)c(Br)c1
active: viability [1, 20] 95.1% | viability [1, 21] 90.4% | viability [1, 24] 94.4% | viability [1, 25] 96.8% | viability [1, 29] 95.9% | viability [1, 37] 98.6% | viability [1, 6] 78.1% | viability [1, 7] 97.5% | viability [1, 10] 30.8% | viability [1, 11] 19%
1740 and 1960: cell count [2, 15]
0.552 and 0.466: fold change [2, 13]
0.545 and -1.29: z-score [3, 17]
1800 and 1730: cell count [2, 14]
2.29 (active) and 1.89 (inactive): z-score [3, 16]
inactive: fold change [2, 12] 1.04 and 0.88 | viability [1, 18] 125% | viability [1, 19] 110% | viability [1, 22] 131% | viability [1, 23] 111% | viability [1, 26] 131% | viability [1, 27] 109% | viability [1, 28] 100% | viability [1, 30] 135% | viability [1, 31] 110% | viability [1, 32] 101% | viability [1, 33] 102% | viability [1, 34] 136% | viability [1, 35] 111% | viability [1, 36] 101% | viability [1, 38] 118% | viability [1, 39] 108% | viability [1, 40] 100% | viability [1, 41] 100% | viability [1, 4] 122% | viability [1, 5] 115% | viability [1, 8] 129% | viability [1, 9] 140%

NC(=O)CCCSc1nc(N)nc(-c2c(Cl)cc3c4c(cccc24)COC3)n1
0.479: fold change [2, 13]
inactive: fold change [2, 12] 0.945 | viability [1, 18] 109% | viability [1, 20] 104% | viability [1, 21] 102% | viability [1, 22] 107% | viability [1, 23] 101% | viability [1, 26] 114% | viability [1, 27] 103% | viability [1, 28] 106% | viability [1, 30] 125% | viability [1, 31] 111% | viability [1, 32] 103% | viability [1, 34] 147%
active: z-score [3, 16] 2.88 | viability [1, 19] 95.8% | viability [1, 24] 98% | viability [1, 25] 96.2% | viability [1, 29] 98.7% | viability [1, 33] 94.9% | viability [1, 35] 98.7% | viability [1, 36] 16.9% | viability [1, 37] 38.5% | viability [1, 38] 74.7% | viability [1, 39] 35.4% | viability [1, 40] 14.5% | viability [1, 41] 8.07% | viability [1, 4] 16% | viability [1, 5] 7.19% | viability [1, 6] 7.31% | viability [1, 7] 5.49% | viability [1, 8] 9.52% | viability [1, 9] 6.09% | viability [1, 10] 4.5% | viability [1, 11] 3.17%
2570: cell count [2, 15]
2430: cell count [2, 14]
-2.67: z-score [3, 17]

CC(=O)O[C@@]1(C(C)=O)CC[C@H]2[C@@H]3C=C(C)C4=CC(=O)CC[C@]4(C)[C@@H]3CC[C@@]21C
7070: cell count [2, 15]
inactive: fold change [2, 12] 0.871 | z-score [3, 16] -0.515 | viability [1, 19] 104% | viability [1, 21] 104% | viability [1, 22] 107% | viability [1, 25] 100% | viability [1, 26] 102% | viability [1, 27] 101% | viability [1, 30] 100% | viability [1, 36] 100% | viability [1, 37] 100% | viability [1, 38] 116% | viability [1, 4] 116% | viability [1, 8] 111%
0.828: fold change [2, 13]
active: viability [1, 18] 94.9% | viability [1, 20] 96.4% | viability [1, 23] 97.6% | viability [1, 24] 99.8% | viability [1, 28] 99.9% | viability [1, 29] 96.3% | viability [1, 31] 99.3% | viability [1, 32] 96.9% | viability [1, 33] 93.1% | viability [1, 34] 98.1% | viability [1, 35] 94.7% | viability [1, 39] 90.3% | viability [1, 40] 92.2% | viability [1, 41] 89.7% | viability [1, 5] 92.1% | viability [1, 6] 89.9% | viability [1, 7] 82.2% | viability [1, 9] 93.9% | viability [1, 10] 84.5% | viability [1, 11] 82.1%
0.339: z-score [3, 17]
6160: cell count [2, 14]

C[C@]12CC[C@H]3c4ccc(O)cc4CC[C@H]3[C@@H]1CCC2=O
1.15: fold change [2, 13]
7600: cell count [2, 14]
inactive: fold change [2, 12] 0.911 | z-score [3, 16] -0.223 | viability [1, 18] 108% | viability [1, 19] 116% | viability [1, 20] 102% | viability [1, 21] 111% | viability [1, 22] 112% | viability [1, 23] 117% | viability [1, 24] 101% | viability [1, 25] 106% | viability [1, 26] 115% | viability [1, 27] 120% | viability [1, 29] 100% | viability [1, 30] 114% | viability [1, 31] 108% | viability [1, 34] 115%
0.742: z-score [3, 17]
active: viability [1, 28] 99.5% | viability [1, 32] 96.5% | viability [1, 33] 96.2% | viability [1, 35] 99.8% | viability [1, 36] 96.1% | viability [1, 37] 66% | viability [1, 38] 81.6% | viability [1, 39] 57.7% | viability [1, 40] 80.9% | viability [1, 41] 42.9% | viability [1, 4] 78% | viability [1, 5] 63.5% | viability [1, 6] 65% | viability [1, 7] 29.9% | viability [1, 8] 36.6% | viability [1, 9] 23.7% | viability [1, 10] 43.7% | viability [1, 11] 13.5%
8340: cell count [2, 15]

From PubChem BioAssay
